Measured values reported in PubChem BioAssay (Tox21).
Results filed as inconclusive are left out. The source made the active and inactive calls. Unless noted, calls follow the shape of the dose curve; as a rule, active = well fitted curve in the direction sought with a large enough effect in the repeat runs; inconclusive = weak or mixed curves; inactive = flat fitted curve, though single readings scatter.

Tests used:
[1] = qHTS assay to test for compound auto fluorescence at 535 nm (green) in HEK293 cells (AID 720680)
[2] = qHTS assay to test for compound auto fluorescence at 460 nm (blue) in HEK293 cell free culture (AID 720681)
Method in brief: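 Test compounds were pinned into cell-free culture medium (DMEM with 10% FBS) and fluorescence was read directly at Ex/Em 405/460 nm. Signals were expressed as fluorescence equivalents of triamterene, with DMSO vehicle as control.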

[3] = qHTS assay to test for compound auto fluorescence at 535 nm (green) in HEK293 cell free culture (AID 720682)
Method in brief: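 Using fluorescein as calibrant, autofluorescence was quantified at 485/535 nm in cell-free DMEM containing 10% FBS after pintool addition of compound or vehicle.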

[4] = qHTS assay to test for compound auto fluorescence at 590 nm (red) in HEK293 cell free culture (AID 720683)
Method in brief: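 Tox21 10K library compounds were pinned into cell-free DMEM with 10% FBS and fluorescence was read at excitation 540 nm. Activity is expressed as Rose Bengal sodium equivalency.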

[5] = qHTS assay to test for compound auto fluorescence at 590 nm (red) in HepG2 cell free culture (AID 720684)
Method in brief: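 Measured in medium alone (MEM containing 10% FBS) following pintool addition of compound; emission at 590 nm with 540 nm excitation, referenced to Rose Bengal sodium.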

[6] = qHTS assay to test for compound auto fluorescence at 460 nm (blue) in HepG2 cell free culture (AID 720685)
Method in brief: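 Compound (23 nL) or DMSO pinned into cell-free MEM with 10% FBS; blue fluorescence read at 405/460 nm excitation/emission, expressed as auto-fluorescence equivalency to triamterene.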

[7] = qHTS assay to test for compound auto fluorescence at 535 nm (green) in HepG2 cell free culture (AID 720686)
[8] = qHTS assay to test for compound auto fluorescence at 460 nm (blue) in HepG2 cells (AID 720687)
Method in brief: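 Cells (2,000/well in MEM with 10% FBS) attached overnight at 37 C, then were exposed to compound or DMSO for 1 hr at 37 C, 5% CO2. Fluorescence read at Ex/Em 405/460 nm, expressed as triamterene-equivalent signal.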

[9] = target: Glucocorticoid receptor (Homo sapiens) (UniProt P04150); assay: qHTS assay to identify small molecule agonists of the glucocorticoid receptor (GR) signaling pathway (AID 720691; active = well fitted activation curve with a large enough effect in the signal ratio in the repeat runs, not every such curve was filed as active; the % refers to the signal ratio)
Method in brief: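 Reporter read-out: fluorescence intensity following 2 h room-temperature LiveBLAzer B/G FRET substrate loading. Prior step: GR-bla HeLa cells held 4 h, then treated 18 h at 37 C.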

[10] = target: Glucocorticoid receptor (Homo sapiens) (UniProt P04150); assay: qHTS assay to identify small molecule antagonists of the glucocorticoid receptor (GR) signaling pathway (AID 720692; active = well fitted inhibition curve with a large enough effect in the signal ratio in the repeat runs, not every such curve was filed as active; the % refers to the signal ratio)
Method in brief: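 Dexamethasone (5 nM final) stimulated a stably integrated GRE-beta-lactamase reporter in HeLa cells during 18 h co-incubation with compounds; signal was quantified as fluorescence intensity of B/G FRET substrate after 2 h.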

Measured: Potency

Chain of Glucocorticoid receptor (Homo sapiens) (P04150 whole entry, looked up): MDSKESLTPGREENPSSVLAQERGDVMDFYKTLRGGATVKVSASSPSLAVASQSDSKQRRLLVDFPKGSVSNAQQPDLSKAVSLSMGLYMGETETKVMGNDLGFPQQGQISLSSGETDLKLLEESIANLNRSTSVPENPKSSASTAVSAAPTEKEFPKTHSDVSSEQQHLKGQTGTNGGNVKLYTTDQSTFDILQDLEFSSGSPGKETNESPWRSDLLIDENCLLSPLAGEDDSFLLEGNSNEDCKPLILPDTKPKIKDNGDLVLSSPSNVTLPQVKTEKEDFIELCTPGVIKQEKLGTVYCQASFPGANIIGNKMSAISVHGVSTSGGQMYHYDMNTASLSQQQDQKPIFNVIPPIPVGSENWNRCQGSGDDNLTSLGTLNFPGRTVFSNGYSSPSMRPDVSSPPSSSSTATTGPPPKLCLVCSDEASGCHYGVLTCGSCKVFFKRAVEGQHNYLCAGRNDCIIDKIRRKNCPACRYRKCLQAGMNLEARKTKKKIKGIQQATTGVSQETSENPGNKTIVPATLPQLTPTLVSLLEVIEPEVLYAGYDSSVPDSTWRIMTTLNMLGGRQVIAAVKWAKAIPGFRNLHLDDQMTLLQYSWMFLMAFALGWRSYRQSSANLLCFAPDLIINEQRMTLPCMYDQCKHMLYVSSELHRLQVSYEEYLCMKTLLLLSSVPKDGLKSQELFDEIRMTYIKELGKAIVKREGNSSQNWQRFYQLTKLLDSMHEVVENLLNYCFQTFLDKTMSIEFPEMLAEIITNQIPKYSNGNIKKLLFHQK

CCN(CC)CCNC(=O)c1ccc(N)cc1
inactive: [1] | [2] | [3] | [4] | [5] | [6] | [7] | [8]

Cc1ccncc1
inactive: [1] | [2] | [3] | [4] | [5] | [6] | [7] | [8] | [9] | [10]

COc1ccc([C@@H]2CC(=O)c3c(O)cc(O[C@@H]4O[C@H](CO[C@@H]5O[C@@H](C)[C@H](O)[C@@H](O)[C@H]5O)[C@@H](O)[C@H](O)[C@H]4O)cc3O2)cc1OC
inactive: [1] | [2] | [3] | [4] | [5] | [6] | [7] | [8]

Cc1ccc(C)c(S(=O)(=O)O)c1
inactive: [1] | [2] | [3] | [4] | [5] | [6] | [7] | [8]

OCC(CO)(CO)CO
inactive: [1] | [2] | [3] | [4] | [5] | [6] | [7] | [8]

CCCCCNCCCCC
inactive: [1] | [2] | [3] | [4] | [5] | [6] | [7] | [8]

Cc1ccccc1C=O
inactive: [1] | [2] | [3] | [4] | [5] | [6] | [7] | [8] | [9] | [10]

O=[N+]([O-])c1cc(C(F)(F)F)ccc1Cl
inactive: [1] | [2] | [3] | [4] | [5] | [6] | [7] | [8] | [9] | [10]

Cc1cc(C)cc(O)c1
inactive: [1] | [2] | [3] | [4] | [5] | [6] | [7] | [8] | [9] | [10]

COc1c2ccoc2cc2oc(=O)ccc12
inactive: [1] | [2] | [3] | [4] | [5] | [6] | [7] | [8] | [9] | [10]

Clc1cccc(Cl)c1NC1=NCCN1
inactive: [1] | [2] | [3] | [4] | [5] | [6] | [7] | [8] | [9] | [10]

CCCOC(=O)NCCCN(C)C
inactive: [1] | [2] | [3] | [4] | [5] | [6] | [7] | [8]

CCCOCC(C)O (stereo not given)
inactive: [1] | [2] | [3] | [4] | [5] | [6] | [7] | [8]

OCC(O)CS (stereo not given)
inactive: [1] | [2] | [3] | [4] | [5] | [6] | [7] | [8] | [9] | [10]

Cc1cccc(C)c1[N+](=O)[O-]
inactive: [1] | [2] | [3] | [4] | [5] | [6] | [7] | [8] | [9]

CN=C(NC#N)NCCSCc1nc[nH]c1C
inactive: [1] | [2] | [3] | [4] | [5] | [6] | [7] | [8]

Cc1nnc(NS(=O)(=O)c2ccc(N)cc2)s1
inactive: [1] | [2] | [3] | [4] | [5] | [6] | [7] | [8]

O=C1OC(=O)c2c(Cl)c(Cl)c(Cl)c(Cl)c21
inactive: [1] | [2] | [3] | [4] | [5] | [6] | [7] | [8]

CC(=O)OCCC(C)C
inactive: [1] | [2] | [3] | [4] | [5] | [6] | [7] | [8] | [9] | [10]

CC(=O)c1nccs1
inactive: [1] | [2] | [3] | [4] | [5] | [6] | [7] | [8] | [9] | [10]

CCc1cccc(O)c1
inactive: [1] | [2] | [3] | [4] | [5] | [6] | [7] | [8]

CC1=CC(=O)CC(C)(C)C1
inactive: [1] | [2] | [3] | [4] | [5] | [6] | [7] | [8] | [9] | [10]

Oc1ccc(Cc2ccccc2O)cc1
inactive: [1] | [2] | [3] | [4] | [5] | [6] | [7] | [8] | [9] | [10]

CN1Cc2c(N)cccc2C(c2ccccc2)C1 (stereo not given)
inactive: [1] | [2] | [3] | [4] | [5] | [6] | [7] | [8] | [9] | [10]

Cc1ncc(CO)c(CO)c1O
inactive: [1] | [2] | [3] | [4] | [5] | [6] | [7] | [8]

COC(=O)/C=C\C(=O)OC
inactive: [1] | [2] | [3] | [4] | [5] | [6] | [7] | [8] | [9]

Cc1ccc([N+](=O)[O-])cc1N
inactive: [1] | [2] | [3] | [4] | [5] | [6] | [7] | [8]

NC(=O)NC(N)=O
inactive: [1] | [2] | [3] | [4] | [5] | [6] | [7] | [8]
